# Reference: PubChem BioAssay AID588856 (National Center for Advancing Translational Sciences (NCATS), 2011)
# Among all 410,000 compounds or so, about 3,100 (0.76%) were called active. Many of the other results were omitted from the sample, so actives are more common in it than they were. Values without a mark were called inactive. Calls come from the whole dose curve; as a rule, active = well fitted cell-killing curve with a large enough effect; inactive = no such curve, though single readings can be large or run the other way.
# Assay: qHTS for Inhibitors of TGF-b: Cytotox Counterscreen
# Conditions: HepG2 CAGA-GFP viability, ATP luminescence, 18 h; series mostly up to 46.1 µM; activity change, negative = cytotoxicity: at the top concentration
# In short: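 CellTiter-Glo luminescence gave cytotoxicity after 18 hours at 37 degrees C. The cells were HepG2 CAGA-GFP in 1% FBS DMEM, stimulated with 500 pg/mL TGF-beta after compound addition. %Activity was normalised to no-cell wells (complete cell-killing) and DMSO (no toxicity), and curves were fitted and classified.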
# Potency is the fitted concentration of half-maximal effect.
Structure (SMILES),"activity change, negative = cytotoxicity [%]",Potency
CCOC(=O)c1c(-c2ccc(C)cc2C)csc1NC(=O)CSc1nnnn1C,-0.949,–
CCN(CC)CCOc1ccc2c(c1)C(=NNC(=O)c1ccccn1)c1cc(OCCN(CC)CC)ccc1-2,–,15.8 µM (active)
CNS(=O)(=O)c1ccc(NC(=O)Nc2ccc3c(c2)OCO3)cc1,-3.31,–
Cc1ccc(S(=O)(=O)N2CCN(c3nc(-n4cnc5ccccc54)nc4ccccc34)CC2)cc1,-20.3,–
Cc1ccc(C(=O)CC2(O)C(=O)N(CCc3ccccc3)c3ccc(Br)cc32)cc1 (centres undefined),-109,–
Cc1ccc(/C=N/NC(=O)COc2ccccc2-c2ccccc2)cc1,–,10 µM (active)
COc1ccc(N(CC(=O)Nc2cc(OC)cc(OC)c2)S(=O)(=O)c2c(C)n[nH]c2C)cc1,-6.14,–
O=C(NCCCN1CCN(c2cccc(Cl)c2)CC1)c1nnc(Cc2ccc(F)cc2Cl)o1,–,11.2 µM (active)
COC(=O)c1sc(-c2ccc(C(C)(C)C)cc2)cc1NC(=O)/C=C/C(=O)O,–,7.08 µM (active)
Cc1[nH]n(-c2ccccc2)c(=O)c1CCOC(=O)c1ccc(C(F)(F)F)cc1,-28.2,–
CCc1nc2ccc(C(=O)Nc3cccc(OC)c3)cn2c1N(CCC(C)C)CCN(C)C,–,11.2 µM (active)
Cc1ccc(C(=O)N2CCc3cc(CNC(=O)c4ccc(Br)cc4)ccc32)cc1,-18,–
O=C1C[C@H]2C=CCc3cccc(c32)CN1Cc1ccccc1,-36.9,–
Cc1ccc(-c2nn(CCC(=O)Nc3ccc(Cl)c(Cl)c3)c(=O)c3ccccc23)cc1,-0.688,–
N#Cc1ccc[n+](CC(=O)c2ccc(F)cc2)c1,1.22,–
CCC(=O)N1CCc2cc(Br)cc(S(=O)(=O)CCC(=O)NCCc3ccc(OC)c(OC)c3)c21,5.48,–
COc1ccc(NC(=O)Nc2cccc(-c3noc(C)n3)c2)cc1,-21.4,–
COc1ccc(N2CCN(CCNC(=O)c3nnc(Cc4c(F)cccc4Cl)o3)CC2)cc1,-11.4,–
Cc1ccccc1C(=O)Nc1sc2c(c1C(=O)N1CCC(C)CC1)CCCC2,-3.63,–
S=C(NCCCc1cnc[nH]1)NCCCN(Cc1ccc(Cl)c(Cl)c1)c1ccc(Br)cn1,–,10 µM (active)
CCCCC(=O)N(C)c1c(CC)nc2c(OCc3ccc(S(C)(=O)=O)cc3)cccn12,-22.7,–
C(=Nc1ccc(/C=C/c2ccnc3ccccc23)cc1)Nc1ccc(/C=C/c2ccnc3ccccc23)cc1,-43.2,–
Cc1ccc(F)cc1S(=O)(=O)N1CCC(c2nc3ccccc3s2)CC1,-8.96,–
CC(Nc1nc(C(F)(F)F)nc2ccccc12)c1cccs1 (centres undefined),–,22.4 µM (active)
CCOCCn1ccc2c(OCC(=O)NCc3ccc(C)cc3)cccc2c1=O,-4,–

Structure (SMILES),"activity change, negative = cytotoxicity [%]",Potency
NC(=O)COc1ccc(/C=N/NC(=O)C2CCCN2S(=O)(=O)c2ccc(Cl)cc2)cc1 (centres undefined),-2.7,–
C[N+]1(CC(=O)c2cccs2)CCOCC1,-3.11,–
CN(Cc1ccccc1)c1ncnc2onc(-c3ccc(F)cc3)c12,-7.14,–
CCCS(=O)(=O)c1ncc(Cl)c(C(=O)Nc2scc(-c3ccccc3)c2C(=O)OCC)n1,–,11.2 µM (active)
O=C(NCCc1ccc(Cl)cc1)c1ccc2c(c1)N(Cc1ccc(F)cc1)C(=O)CS2,-17.8,–
O=C(NCc1nnnn1-c1ccc(Cl)cc1)c1ccc([N+](=O)[O-])o1,-116,–
CC(C)(C)OC(=O)N(Cc1ccco1)S(=O)(=O)c1ccccc1Br,49,–
CCS(=O)(=O)c1nc(S(=O)(=O)c2ccc(C)cc2)c(NCc2ccc(Cl)cc2)s1,-1.56,–
CCc1ccccc1N(C)C(=O)C1CCCN(c2ncnc3onc(-c4ccc(F)cc4)c23)C1 (centres undefined),1.08,–
CCOC(=O)c1scc(-c2ccccc2)c1S(=O)(=O)Nc1ccccc1F,-27.7,–
CN(C(=O)CSc1nc2ccc(NC(=O)COc3ccccc3)cc2s1)c1ccccc1,-19.4,–
COc1ccccc1-c1ccnc2[nH]n(-c3ccccc3)c(=O)c12,-6.7,–
O=C(CSc1ccccc1)Nc1cc(Cl)ccc1Oc1ccccc1,-3.19,–
CN(C)c1ccc(/C=C/c2sc3ccccc3[n+]2C)cc1,-41.5,–
CN(C)c1ccc(C=Nc2ccc(/C=C/c3ccnc4ccccc34)cc2)cc1,-25.8,–
Cc1ccc(Cn2c(CCCNC(=O)C3CCCCC3)nc3ccccc32)cc1,-24,–
Cc1nn(Cc2ccc(F)cc2)c(C)c1NC(=O)c1cc(CC(C)C)on1,-16.7,–
CC(C)(C)n1ncc2c(=O)n(Cc3ccc(C(=O)c4ccccc4)cc3)cnc21,0.159,–
Cc1nnc(N2CCC(C(=O)Nc3ccc(F)cc3)CC2)c2nn(-c3ccc(Cl)cc3)c(C)c12,–,11.2 µM (active)
Cc1[nH]n(-c2ccc([N+](=O)[O-])cc2)c(=O)c1C=NCCN1CCN(C(=O)c2ccccc2F)CC1,–,2 µM (active)
CN(C)Cc1cn(-c2ccccc2)nc1-c1ccccc1,-26.4,–
CCOC(=O)Nc1ccc2c(c1)N(C(=O)CN1CCN3CCCC3C1)c1ccccc1CC2 (centres undefined),-21.2,–
COc1cc2nc(C#Cc3nc4cc(OC)c(OC)cc4[nH]3)[nH]c2cc1OC,-56.3,–
COc1ccc(CCNC(=O)c2cnc3sc(N4CCCCCC4)nn3c2=O)cc1OC,4.28,–
